# Measured values reported in PubChem BioAssay (EPA / NIEHS).
# “And” between values parts separate entries of the source, which are not always exact repeats. Equal values may be shown once. Inconclusive results are not listed. Some compounds were tested as several samples or in several runs, with calls that do not always agree. The source made the active and inactive calls. How the source made its calls, unless noted: active means hit-call score of the fitted dose curve at least 0.9, where 1 is the maximum; inactive means score below 0.9.
# Assays:
# [1] = CCTE_Shafer_MEA_dev_AB: CCTE's Alamar Blue Assay for Cytotoxicity in the Neural Network Formation Assay, Shafer Lab (AID 2284083; active means hit-call score of the fitted dose curve at least 0.9, where 1 is the maximum;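 further: resazurin reduction fluorescence as viability of cultured neurons; twelve days of exposure from plating with re-dosing on DIV 5 and 9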)
# Method in brief: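 Resazurin fluorescence, relative to DMSO, gauges viability after twelve days of exposure that began at plating of rat cortical neurons (1.5 x 10^5 cells/well, 48-well MEA); treatment renewed with full medium exchange on DIV 5 and 9.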
# [2] = CCTE_Shafer_MEA_dev_mutual_information_norm: CCTE's Neural Network Formation Assay for Mutual Information Normalization, Shafer Lab (AID 2284091);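 on AC50: mutual information between electrodes summarised as area under curve across four recording days; potency is for a decrease in mutual information relative to DMSO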
# Method in brief: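 Shared information across electrodes, tracked on days 5, 7, 9 and 12 of network development and collapsed as trapezoidal area under the curve. Rat cortical cultures were treated continuously from plating, with treatment renewed at feeds on DIV 5 and 9; DMSO baseline, negative-direction fit.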
# [3] = CCTE_Shafer_MEA_dev_correlation_coefficient_mean: CCTE's Neural Network Formation Assay for Mean Correlation Coefficient, Shafer Lab (AID 2284093);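 on AC50: well mean pairwise spike train correlation integrated as AUC over recording days 5 to 12; potency fitted for loss of correlation relative to DMSO vehicle wells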
# Method in brief: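 Primary rat cortical neurons on PEI-coated 48-well MEA plates (16 electrodes/well) were exposed from plating day 0 through DIV12, with compound renewed at DIV5 and 9. Pairwise spike correlations were averaged per well; trapezoidal AUC across DIV5, 7, 9, 12.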
# [4] = UKN2_HCS_IMR90_neural_migration: University of Konstanz (UKN) Leist Lab Neural Crest Cell Migration Assay in human induced IMR90 Pluripotent Stem Cells (UKN2) (AID 2284204); conditions: actives raise or lower the signal
# Method in brief: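 High-content imaging of calcein-AM and Hoechst stained cells quantifies migration into a stopper-defined gap after 24 h compound exposure. Neural crest cells from IMR90 iPSC migrated 24 h in EGF/FGF N2-S medium before dosing; DMSO baseline.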
# [5] = IUF_NPC1b_proliferation_BrdU_72hr: Leibniz Research Institute for Environmental Medicine (IUF) 72-hour Neural Progenitor Cell Bromodeoxyuridine (BrdU) Proliferation Assay (NPC1b) (AID 2284207)
# Method in brief: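 Human fetal cortex-derived (GW 16-19) neural progenitor spheres, 0.25-0.35 mm, one per well in EGF/FGF proliferation medium, exposed to compound for 72 h at 37C, pH 7.2-7.6. BrdU incorporation over the final 16 h read by luminescence ELISA, relative to DMSO.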
# [6] = IUF_NPC1a_proliferation_area_72hr: Leibniz Research Institute for Environmental Medicine (IUF) 72-hour Neural Progenitor Cell Proliferation Area Assay (NPC1a) (AID 2284208)
# Method in brief: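 Spheres of 0.3 mm are plated singly in growth-factor medium and exposed from day 0. After three days at 37C and 5% CO2, sphere area is measured by phase contrast imaging, with activity referenced to DMSO.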
# [7] = IUF_NPC1_viability_72hr: Viability Assessment at 72 hours in the Leibniz Research Institute for Environmental Medicine (IUF) Neural Progenitor Cell Proliferation Assay (NPC1) (AID 2284209)
# Method in brief: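 Three-day continuous exposure of human neural progenitor spheres under EGF/FGF-driven proliferation; cell viability scored by alamar blue signal versus DMSO.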
# [8] = CCTE_Mundy_HCI_Cortical_Synap_Neur_Matur_NeuriteSpotCountPerNeuriteLength: CCTE's Synaptogenesis and Neurite Maturation Assay in rat cortical cells for Neurite Spot Count per Neurite Length, Mundy Lab (AID 2284210)
# Method in brief: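 Synaptophysin spots per unit neurite length, measured by automated imaging of MAP2/synaptophysin/Hoechst-stained neurons. Cultures from rat cortex received chemical at DIV 7 with media change through DIV 12; glial growth arrested by AraC at DIV 5; DMSO baseline.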
# [9] = CCTE_Mundy_HCI_Cortical_NOG_NeuriteCount: CCTE's Neurite Outgrowth Assay in rat cortical cells for Neurite Count, Mundy Lab (AID 2284212);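 further: cells fixed about two days after chemical exposure began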
# Method in brief: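 Rat cortical primary cells; compound added 2 h post-plating, 1/10 dilution of working solution. Anti-betaIII-tubulin/AF488 ICC; ArrayScan neurite count vs DMSO.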
# [10] = CCTE_Mundy_HCI_Cortical_NOG_NeuriteLength: CCTE's Neurite Outgrowth Assay in rat cortical cells for Neurite Length, Mundy Lab (AID 2284213);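 on AC50: neurites imaged about 48 to 50 h after chemical exposure began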
# Method in brief: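 First, rat primary cortical cells were plated and, 2 h later, given test chemical as a 1/10 dilution. Finally, βIII-tubulin immunostaining enabled automated imaging of neurite length.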
# [11] = CCTE_Mundy_HCI_Cortical_Synap_Neur_Matur_NeuriteLength: CCTE's Synaptogenesis and Neurite Maturation Assay in rat cortical cells for Neurite Length, Mundy Lab (AID 2284214)
# Method in brief: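 DMSO-normalised neurite length, from high-content imaging of anti-MAP2-stained rat cortical cells fixed at DIV 12. Glia were suppressed with AraC (DIV 5) before chemical exposure from DIV 7.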
# [12] = CCTE_Mundy_HCI_Cortical_Synap_Neur_Matur_NeuriteSpotCountPerNeuron: CCTE's Synaptogenesis and Neurite Maturation Assay in rat cortical cells for Neurite Spot Count per Neuron Count, Mundy Lab (AID 2284215)
# Method in brief: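 Rat cortical primary cultures; AraC DIV 5 to arrest glia; dosing + media change DIV 7; fixed DIV 12. Anti-MAP2/anti-synaptophysin, Hoechst nuclei; HCI puncta count per neuron, positive fitting direction vs DMSO.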
# [13] = CCTE_Mundy_HCI_Cortical_Synap_Neur_Matur_SynapseCount: CCTE's Synaptogenesis and Neurite Maturation Assay in rat cortical cells for Synapse Count, Mundy Lab (AID 2284218)
# Method in brief: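 Endpoint: synapses/neuron by HCI (synaptophysin puncta on MAP2-labelled neurites, Hoechst nuclei). Rat primary cortical cells, AraC DIV 5, dosed DIV 7, fixed DIV 12; DMSO negative control.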
# [14] = CCTE_Shafer_MEA_acute_LDH: CCTE's Lactate Dehydrogenase Assay for Cytotoxicity in the Neural Acute Assay, Shafer Lab (AID 2284086; active means hit-call score of the fitted dose curve at least 0.9, where 1 is the maximum;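 further: active means LDH release rises above DMSO vehicle level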)
# Method in brief: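 Cytotoxicity readout: spectrophotometric LDH activity in supernatant of rat primary cortical neurons, post-plating day 13 or 15, sampled after 40 min compound exposure; signal gain relative to DMSO baseline.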
# [15] = UKN4_HCS_LUHMES_neurite_outgrowth: University of Konstanz (UKN) Leist Lab Neurite Outgrowth Assay in human LUHMES cells (UKN4) (AID 2284206); conditions: actives raise or lower the signal
# Method in brief: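 Neurite area in dopaminergic-model LUHMES neurons is measured by high-content imaging of calcein-AM after 24 h treatment starting shortly after day-2 replating; Hoechst staining tracks viability.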
# [16] = CCTE_Mundy_HCI_Cortical_Synap_Neur_Matur_BPCount: CCTE's Synaptogenesis and Neurite Maturation Assay in rat cortical cells for Branch Point Count, Mundy Lab (AID 2284211)
# Method in brief: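 In this multiplexed morphology assay, cortical cells from rat receive chemicals at DIV 7 and are fixed at DIV 12, then immunostained and imaged; branch points are counted, with DMSO as baseline.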
# [17] = CCTE_Mundy_HCI_hN2_NOG_NeuriteCount: CCTE's Neurite Outgrowth Assay in human hN2 cells for Neurite Count, Mundy Lab (AID 2284219; active means hit-call score of the fitted dose curve at least 0.9, where 1 is the maximum)
# Method in brief: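 In this morphology assay, hNP1-derived neurons received test chemical 2 h post-plating and were fixed two days later in warm paraformaldehyde/sucrose containing Hoechst 33342. Neurites, labelled by rabbit anti-βIII-tubulin (1:800) and Alexa Fluor-488 (1:500), were counted automatically.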
# [18] = CCTE_Mundy_HCI_hN2_NOG_NeuriteLength: CCTE's Neurite Outgrowth Assay in human hN2 cells for Neurite Length, Mundy Lab (AID 2284220; active means hit-call score of the fitted dose curve at least 0.9, where 1 is the maximum)
# Method in brief: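 Plate hNP1-derived neurons, then add chemical 2 h later as a 1/10 dilution. Stain with anti-βIII-tubulin then Alexa Fluor-488 secondary, and image automatically to measure neurite length.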
# [19] = CCTE_Mundy_HCI_hN2_NOG_NeuronCount: CCTE's Neurite Outgrowth Assay in human hN2 cells for Neuron Count, Mundy Lab (AID 2284221; active means hit-call score of the fitted dose curve at least 0.9, where 1 is the maximum)
# Method in brief: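 Read-out is the number of betaIII-tubulin-positive neurons imaged by automated high-content analysis, with DMSO as negative control.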
# [20] = TAMU_PeakParms_SingleDonor1434_Chronotropy: Texas A&M University (TAMU) 1.5-hr Human Induced Pluripotent Stem Cell (iPSC)-derived Cardiomyocytes Calcium (Ca+2) Flux Assay for Cardiotoxicity: Chronotropy (changes in peak frequency) (AID 2284217); conditions: actives raise or lower the signal
# Method in brief: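 Beat rate, as mean Ca2+-flux peak frequency, was read from donor 1434 iPSC cardiomyocytes 90 min after exposure to 0.2–100 uM test chemical (0.5% DMSO). Wells that stopped beating were excluded; EC05 from bidirectional DMSO-referenced fitting.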
smiles,measurement,setting,value
CCSC(=O)N1CCCCCC1,outcome,[1],inactive
same,outcome,[2],inactive
same,outcome,[3],inactive
same,outcome,[4],inactive
same,outcome,[5],inactive
same,outcome,[6],inactive
same,outcome,[7],inactive
same,outcome,[8],inactive
same,outcome,[9],inactive
same,outcome,[10],inactive
same,outcome,[11],inactive
same,outcome,[12],inactive
same,outcome,[13],inactive
CCOP(=O)(OCC)Oc1nc(Cl)c(Cl)cc1Cl,AC50,[1],9.43 µM (active) and 334 nM (active)
same,outcome,[1],inactive
same,outcome,[14],inactive
same,AC50,[2],872 nM (active) and 2.17 µM (active)
same,outcome,[2],inactive
same,AC50,[3],5.46 µM (active) and 7.1 µM (active)
same,outcome,[3],inactive
same,outcome,[4],inactive
same,outcome,[15],inactive
same,outcome,[5],inactive
same,AC50,[6],8.27 µM (active)
same,outcome,[7],inactive
same,outcome,[8],inactive
same,outcome,[16],inactive
same,outcome,[9],inactive
same,outcome,[10],inactive
same,AC50,[11],16.2 µM (active)
same,outcome,[11],inactive
same,AC50,[12],9.92 µM (active)
same,outcome,[12],inactive
same,outcome,[13],inactive
same,AC50,[17],50 µM (active)
same,AC50,[18],38.4 µM (active)
same,AC50,[19],50 µM (active)
COP(=S)(OC)SCn1nnc2ccccc2c1=O,AC50,[1],26.2 µM (active)
same,outcome,[14],inactive
same,AC50,[2],4.99 nM (active)
same,AC50,[3],15 µM (active)
same,AC50,[4],19.6 µM (active)
same,AC50,[15],15.4 µM (active)
same,outcome,[5],inactive
same,outcome,[6],inactive
same,outcome,[7],inactive
same,outcome,[8],inactive
same,outcome,[16],inactive
same,outcome,[9],inactive
same,outcome,[10],inactive
same,outcome,[11],inactive
same,outcome,[12],inactive
same,outcome,[13],inactive
CCCN(CC)CC1COC2(CCC(C(C)(C)C)CC2)O1 (stereo unspecified),AC50,[1],0.246 µM (active)
same,AC50,[2],119 nM (active)
same,AC50,[3],0.281 µM (active)
CC(C)N1C(=O)c2ccccc2NS1(=O)=O,outcome,[14],inactive
N#CN=C1SCCN1Cc1ccc(Cl)nc1,outcome,[14],inactive
same,outcome,[2],inactive
same,outcome,[3],inactive
same,outcome,[5],inactive
same,outcome,[6],inactive
same,outcome,[7],inactive
same,outcome,[8],inactive
same,outcome,[16],inactive
same,outcome,[9],inactive
same,outcome,[10],inactive
same,outcome,[11],inactive
same,outcome,[12],inactive
same,outcome,[13],inactive
CC(C)=CC1C(C(=O)OCc2coc(Cc3ccccc3)c2)C1(C)C (stereo unspecified),outcome,[1],inactive
same,outcome,[14],inactive
same,outcome,[2],inactive
same,outcome,[3],inactive
C=C(C)CN(CC)c1c([N+](=O)[O-])cc(C(F)(F)F)cc1[N+](=O)[O-],AC50,[1],15.6 µM (active)
same,AC50,[2],12800 nM (active)
same,AC50,[3],14 µM (active)
same,outcome,[4],inactive
same,AC50,[5],92.8 µM (active)
same,outcome,[6],inactive
same,outcome,[7],inactive
same,AC50,[8],6.36 µM (active)
same,AC50,[16],6.23 µM (active)
same,AC50,[9],65.1 µM (active)
same,AC50,[10],32.4 µM (active)
same,AC50,[11],5.64 µM (active)
same,AC50,[12],6.14 µM (active)
same,AC50,[13],4.72 µM (active)
COP(=O)(OC)O/C(C)=C/C(=O)N(C)C,outcome,[1],inactive
same,outcome,[2],inactive
same,outcome,[3],inactive
same,outcome,[8],inactive
same,outcome,[16],inactive
same,outcome,[9],inactive
same,outcome,[10],inactive
same,outcome,[11],inactive
same,outcome,[12],inactive
same,outcome,[13],inactive
Cc1nc(N(C)C)nc(OC(=O)N(C)C)c1C,outcome,[14],inactive
Clc1nc(Cl)nc(Nc2ccccc2Cl)n1,outcome,[14],inactive
N#Cc1c[nH]cc1-c1cccc2c1OC(F)(F)O2,outcome,[14],inactive
CCNC(=O)NC(=O)C(C#N)=NOC,outcome,[1],inactive
same,outcome,[2],inactive
same,outcome,[3],inactive
same,outcome,[5],inactive
same,outcome,[6],inactive
same,outcome,[7],inactive
same,outcome,[8],inactive
same,outcome,[16],inactive
same,outcome,[9],inactive
same,outcome,[10],inactive
same,outcome,[11],inactive
same,outcome,[12],inactive
same,AC50,[13],0.0179 µM (active)
COP(=S)(OC)Oc1ccc([N+](=O)[O-])c(C)c1,outcome,[1],inactive
same,outcome,[2],inactive
same,outcome,[3],inactive
Cc1c(COC(=O)[C@@H]2[C@H](/C=C(\Cl)C(F)(F)F)C2(C)C)cccc1-c1ccccc1,AC50,[1],14.6 µM (active) and 14.9 µM (active)
same,outcome,[14],inactive
same,AC50,[2],142 nM (active) and 269 nM (active)
same,AC50,[3],395 nM (active) and 497 nM (active)
same,outcome,[4],inactive
same,AC50,[5],0.97 µM (active)
same,outcome,[6],inactive
same,outcome,[7],inactive
same,AC50,[8],3.2 µM (active)
same,AC50,[16],2.71 µM (active)
same,AC50,[9],27.8 µM (active)
same,AC50,[10],26.9 µM (active)
same,AC50,[11],3.7 µM (active)
same,AC50,[12],3.15 µM (active)
same,AC50,[13],3.14 µM (active)
CN/C(=N\[N+](=O)[O-])NCc1cnc(Cl)s1,outcome,[2],inactive
same,outcome,[3],inactive
same,outcome,[5],inactive
same,outcome,[6],inactive
same,outcome,[7],inactive
same,outcome,[8],inactive
same,outcome,[16],inactive
same,outcome,[9],inactive
same,outcome,[10],inactive
same,outcome,[11],inactive
same,outcome,[12],inactive
same,outcome,[13],inactive
COCC(=O)N(c1c(C)cccc1C)C(C)C(=O)OC (stereo unspecified),outcome,[14],inactive
CCCCC(C#N)(Cn1cncn1)c1ccc(Cl)cc1 (stereo unspecified),outcome,[20],inactive
